Reference: ChEMBL document CHEMBL2218924, “A broad activity screen in support of a chemogenomic map for kinase signalling research and drug discovery” (Biochem J, 2013)

How the values were obtained:
[1] = target: Mitogen-activated protein kinase 10 (Homo sapiens) (UniProt P53779); conditions: at 10 µM
[2] = target: Vascular endothelial growth factor receptor 2 (Homo sapiens) (UniProt P35968); conditions: at 1 µM
[3] = target: Vascular endothelial growth factor receptor 2 (Homo sapiens) (UniProt P35968); conditions: at 10 µM
[4] = target: LIM domain kinase 1 (Homo sapiens) (UniProt P53667); conditions: at 1 µM
[5] = target: LIM domain kinase 1 (Homo sapiens) (UniProt P53667); conditions: at 10 µM
[6] = target: T1, Serine/threonine-protein kinase STK11 (Homo sapiens) (UniProt Q15831); conditions: at 1 µM
T1 sequence (whole entry): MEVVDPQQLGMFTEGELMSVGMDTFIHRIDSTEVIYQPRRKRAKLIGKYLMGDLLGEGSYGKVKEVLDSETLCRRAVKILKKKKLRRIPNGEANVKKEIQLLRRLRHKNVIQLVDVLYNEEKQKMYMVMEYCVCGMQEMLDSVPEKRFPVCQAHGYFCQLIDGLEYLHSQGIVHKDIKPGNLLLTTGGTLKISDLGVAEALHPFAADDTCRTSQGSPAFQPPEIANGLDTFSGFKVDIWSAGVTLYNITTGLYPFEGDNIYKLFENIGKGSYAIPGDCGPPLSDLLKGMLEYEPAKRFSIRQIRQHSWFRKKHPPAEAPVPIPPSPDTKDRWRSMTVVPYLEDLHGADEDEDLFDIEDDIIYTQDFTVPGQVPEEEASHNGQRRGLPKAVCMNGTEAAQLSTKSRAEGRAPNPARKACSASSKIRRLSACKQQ

[7] = target: T1, Serine/threonine-protein kinase STK11 (Homo sapiens); conditions: at 10 µM
[8] = target: Serine/threonine-protein kinase 10 (Homo sapiens) (UniProt O94804); conditions: at 1 µM
[9] = target: Serine/threonine-protein kinase 10 (Homo sapiens) (UniProt O94804); conditions: at 10 µM
[10] = target: Tyrosine-protein kinase Lck (Homo sapiens) (UniProt P06239); conditions: at 1 µM
Tyrosine-protein kinase Lck (Homo sapiens), sequence (P06239 2-509 limits assumed): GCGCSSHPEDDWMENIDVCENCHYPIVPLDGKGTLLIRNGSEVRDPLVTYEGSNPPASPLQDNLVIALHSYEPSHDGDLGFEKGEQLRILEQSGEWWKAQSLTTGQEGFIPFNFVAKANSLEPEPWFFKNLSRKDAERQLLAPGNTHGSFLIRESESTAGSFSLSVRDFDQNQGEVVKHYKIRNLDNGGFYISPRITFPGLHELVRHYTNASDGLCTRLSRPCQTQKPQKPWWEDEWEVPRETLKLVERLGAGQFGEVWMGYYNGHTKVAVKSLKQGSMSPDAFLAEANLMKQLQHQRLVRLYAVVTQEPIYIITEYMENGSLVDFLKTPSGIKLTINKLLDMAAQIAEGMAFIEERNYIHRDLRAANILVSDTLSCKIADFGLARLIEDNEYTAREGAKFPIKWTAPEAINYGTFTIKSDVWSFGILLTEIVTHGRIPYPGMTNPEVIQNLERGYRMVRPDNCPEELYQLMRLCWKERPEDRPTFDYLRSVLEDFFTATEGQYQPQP

LIM domain kinase 1 (Homo sapiens), sequence (P53667 whole entry, looked up, the tested form may be a part): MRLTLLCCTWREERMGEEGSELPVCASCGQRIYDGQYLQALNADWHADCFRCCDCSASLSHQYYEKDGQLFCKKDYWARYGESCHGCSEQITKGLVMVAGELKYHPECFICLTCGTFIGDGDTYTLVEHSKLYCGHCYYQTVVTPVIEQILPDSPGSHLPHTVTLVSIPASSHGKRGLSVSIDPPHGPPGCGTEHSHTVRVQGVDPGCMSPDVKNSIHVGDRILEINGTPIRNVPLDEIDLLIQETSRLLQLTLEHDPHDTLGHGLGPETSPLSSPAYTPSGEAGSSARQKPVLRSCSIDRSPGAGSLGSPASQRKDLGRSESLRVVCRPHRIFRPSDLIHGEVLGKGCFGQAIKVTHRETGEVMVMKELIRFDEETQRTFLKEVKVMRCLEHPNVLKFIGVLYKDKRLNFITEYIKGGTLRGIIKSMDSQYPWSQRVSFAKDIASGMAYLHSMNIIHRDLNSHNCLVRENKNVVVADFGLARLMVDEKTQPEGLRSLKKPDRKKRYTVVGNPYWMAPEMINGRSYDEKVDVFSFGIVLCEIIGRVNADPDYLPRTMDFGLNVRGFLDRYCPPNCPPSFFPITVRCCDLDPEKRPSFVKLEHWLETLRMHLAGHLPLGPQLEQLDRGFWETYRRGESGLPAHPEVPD
Mitogen-activated protein kinase 10 (Homo sapiens), sequence (P53779 whole entry): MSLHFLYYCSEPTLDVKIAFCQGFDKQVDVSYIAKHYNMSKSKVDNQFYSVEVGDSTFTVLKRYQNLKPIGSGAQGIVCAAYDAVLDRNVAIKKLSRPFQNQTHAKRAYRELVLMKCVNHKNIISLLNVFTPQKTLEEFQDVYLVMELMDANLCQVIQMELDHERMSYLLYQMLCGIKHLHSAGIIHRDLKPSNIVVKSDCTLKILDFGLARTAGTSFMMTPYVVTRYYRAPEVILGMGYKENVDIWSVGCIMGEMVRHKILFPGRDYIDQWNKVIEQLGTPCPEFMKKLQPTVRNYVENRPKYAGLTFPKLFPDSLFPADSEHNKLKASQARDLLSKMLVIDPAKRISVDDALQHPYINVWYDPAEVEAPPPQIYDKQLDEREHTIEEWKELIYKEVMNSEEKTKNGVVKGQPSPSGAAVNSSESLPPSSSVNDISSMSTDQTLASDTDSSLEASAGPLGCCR
Serine/threonine-protein kinase 10 (Homo sapiens), sequence (O94804 whole entry, looked up): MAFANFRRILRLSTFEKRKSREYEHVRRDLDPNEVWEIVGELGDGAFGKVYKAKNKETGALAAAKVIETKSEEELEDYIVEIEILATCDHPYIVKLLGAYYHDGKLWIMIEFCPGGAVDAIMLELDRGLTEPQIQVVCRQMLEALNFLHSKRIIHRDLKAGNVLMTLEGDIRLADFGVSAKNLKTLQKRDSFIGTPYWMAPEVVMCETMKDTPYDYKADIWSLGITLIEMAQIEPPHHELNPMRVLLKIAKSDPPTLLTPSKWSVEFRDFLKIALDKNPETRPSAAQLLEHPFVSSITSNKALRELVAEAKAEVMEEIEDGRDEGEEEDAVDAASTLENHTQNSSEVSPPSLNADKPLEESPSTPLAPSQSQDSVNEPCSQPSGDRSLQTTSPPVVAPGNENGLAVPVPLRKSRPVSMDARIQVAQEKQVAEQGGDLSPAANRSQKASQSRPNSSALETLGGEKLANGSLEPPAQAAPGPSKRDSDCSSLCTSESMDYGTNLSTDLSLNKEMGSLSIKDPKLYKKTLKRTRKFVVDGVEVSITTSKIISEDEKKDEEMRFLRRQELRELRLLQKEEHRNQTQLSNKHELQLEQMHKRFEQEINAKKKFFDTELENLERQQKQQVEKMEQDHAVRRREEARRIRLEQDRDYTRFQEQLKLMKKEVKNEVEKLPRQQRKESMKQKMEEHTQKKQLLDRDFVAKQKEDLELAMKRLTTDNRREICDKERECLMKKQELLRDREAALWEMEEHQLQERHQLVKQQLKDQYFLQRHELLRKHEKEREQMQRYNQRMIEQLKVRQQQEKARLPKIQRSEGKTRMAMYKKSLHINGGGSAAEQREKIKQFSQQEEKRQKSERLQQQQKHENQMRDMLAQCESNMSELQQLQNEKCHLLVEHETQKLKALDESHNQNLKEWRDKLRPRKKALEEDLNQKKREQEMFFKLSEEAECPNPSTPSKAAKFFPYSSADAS
Vascular endothelial growth factor receptor 2 (Homo sapiens), sequence (P35968 whole entry, the tested form may be a part): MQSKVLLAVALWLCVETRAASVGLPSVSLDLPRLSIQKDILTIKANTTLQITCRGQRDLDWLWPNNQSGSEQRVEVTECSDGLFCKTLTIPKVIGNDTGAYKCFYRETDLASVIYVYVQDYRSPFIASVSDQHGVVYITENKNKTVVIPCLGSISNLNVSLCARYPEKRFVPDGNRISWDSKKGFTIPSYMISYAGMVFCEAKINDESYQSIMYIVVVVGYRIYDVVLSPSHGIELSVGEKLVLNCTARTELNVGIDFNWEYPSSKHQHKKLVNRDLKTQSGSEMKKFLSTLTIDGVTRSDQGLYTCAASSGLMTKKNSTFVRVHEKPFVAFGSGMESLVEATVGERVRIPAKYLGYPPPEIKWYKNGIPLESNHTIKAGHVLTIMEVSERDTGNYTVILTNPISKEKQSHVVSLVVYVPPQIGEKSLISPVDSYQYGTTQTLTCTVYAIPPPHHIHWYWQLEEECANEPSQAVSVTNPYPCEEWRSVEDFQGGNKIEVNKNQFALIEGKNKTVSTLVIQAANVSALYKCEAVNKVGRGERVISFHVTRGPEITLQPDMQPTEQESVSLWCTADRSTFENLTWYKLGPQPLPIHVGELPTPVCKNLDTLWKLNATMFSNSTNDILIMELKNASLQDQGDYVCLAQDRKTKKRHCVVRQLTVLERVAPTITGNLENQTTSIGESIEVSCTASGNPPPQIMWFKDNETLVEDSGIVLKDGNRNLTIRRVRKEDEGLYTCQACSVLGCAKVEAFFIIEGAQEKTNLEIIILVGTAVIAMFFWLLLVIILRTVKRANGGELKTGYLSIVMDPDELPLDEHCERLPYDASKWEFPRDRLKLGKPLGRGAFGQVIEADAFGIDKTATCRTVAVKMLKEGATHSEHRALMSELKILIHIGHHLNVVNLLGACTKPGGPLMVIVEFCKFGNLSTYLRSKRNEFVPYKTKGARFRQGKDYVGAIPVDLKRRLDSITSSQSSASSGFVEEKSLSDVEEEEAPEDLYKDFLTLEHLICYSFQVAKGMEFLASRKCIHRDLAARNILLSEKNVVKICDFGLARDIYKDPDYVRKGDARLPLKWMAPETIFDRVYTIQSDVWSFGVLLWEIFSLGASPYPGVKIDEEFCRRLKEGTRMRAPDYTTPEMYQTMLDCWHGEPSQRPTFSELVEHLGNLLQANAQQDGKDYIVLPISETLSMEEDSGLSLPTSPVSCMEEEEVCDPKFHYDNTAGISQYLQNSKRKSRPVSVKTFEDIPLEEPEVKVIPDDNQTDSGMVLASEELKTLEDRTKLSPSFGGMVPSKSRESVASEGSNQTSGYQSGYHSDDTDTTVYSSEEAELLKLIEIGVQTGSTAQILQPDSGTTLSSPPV

SMILES	residual activity [1]	residual activity [2]	residual activity [3]	residual activity [4]	residual activity [5]	residual activity [6]	residual activity [7]	residual activity [8]	residual activity [9]	residual activity [10]
Cn1sc(=O)n(Cc2ccccc2)c1=O	94%	99%	91%	86%	79%	97%	93%	95%	95%	–
COc1cc2nccc(Oc3ccc(NC(=S)NC(=O)c4ccccc4C)cc3)c2cc1OC	79%	4%	3%	60%	28%	98%	90%	6%	7%	1%
CCOc1nc(NC(=O)Cc2cc(OC)ccc2OC)cc(N)c1C#N	-2%	–	–	–	–	–	–	–	–	–
O=C(O)/C=C/c1cc(Br)c(Br)c(Br)c1Br	46%	99%	81%	105%	71%	93%	38%	94%	58%	77%
Cn1c2ccccc2c2c3c(c4c5ccccc5n(CCC#N)c4c21)CNC3=O	9%	7%	6%	48%	20%	82%	96%	21%	8%	–
CCCCc1c(-c2ccc(OC)cc2)[nH]c2nccnc12	41%	73%	68%	50%	57%	108%	101%	–	110%	55%
c1ccc(-c2cnc(Nc3ccc(OCCN4CCCC4)cc3)s2)cc1	36%	10%	4%	64%	16%	108%	103%	75%	55%	58%
O=C1NC(=O)c2c1c1c3ccccc3[nH]c1n1cncc21	11%	10%	8%	71%	48%	84%	62%	70%	58%	61%
O=c1cc(N2CCNCC2)oc2c(-c3ccccc3)cccc12	89%	100%	89%	92%	86%	97%	92%	95%	89%	–
CN(C)S(=O)(=O)c1ccc2c(c1)/C(=C/c1cc3c([nH]1)CCCC3)C(=O)N2	81%	51%	40%	90%	77%	99%	96%	63%	78%	–
NCCNc1ncc(C(N)=O)c(Nc2cccc(C(F)(F)F)c2)n1	46%	101%	78%	102%	50%	74%	20%	–	–	80%
O=C(NC(NC(=S)Nc1ccc(F)c([N+](=O)[O-])c1)C(Cl)(Cl)Cl)C(c1ccccc1)c1ccccc1 (stereo not drawn)	79%	104%	102%	90%	75%	98%	103%	–	–	95%
CC(C)c1nn(-c2c(Cl)cccc2Cl)c2nc(Cc3ccc(OCCO)cc3)[nH]c(=O)c12	29%	98%	89%	102%	84%	90%	48%	55%	55%	104%
Nc1ncnc2[nH]nc(Nc3ccc(F)cc3)c12	92%	97%	54%	90%	58%	102%	–	53%	7%	49%
Nc1nc(Nc2ccc(S(N)(=O)=O)cc2)nn1C(=O)c1c(F)cccc1F	12%	33%	4%	12%	2%	99%	95%	17%	6%	58%
O=C(c1cc2cc(O)ccc2[nH]1)c1cc2cc(O)ccc2[nH]1	33%	18%	3%	74%	41%	100%	–	55%	20%	16%
O=c1cc(N2CCOCC2)oc2c1ccc1ccccc12	70%	103%	87%	108%	92%	102%	93%	98%	91%	–
CC(C)(C)n1nc(Cc2cccc3ccccc23)c2c(N)ncnc21	-1%	69%	14%	101%	69%	91%	61%	80%	41%	36%
CCN1/C(=C/C(C)=O)Sc2ccc(OC)cc21	64%	–	–	–	–	–	–	–	–	–
CCCCc1c(-c2ccc(O)cc2)[nH]c2nccnc12	23%	77%	42%	64%	53%	–	73%	80%	90%	48%
CCN(CC)CCNC(=O)c1c(C)[nH]c(/C=C2\C(=O)Nc3ccc(Cl)cc32)c1C	75%	2%	1%	99%	44%	–	–	15%	5%	12%
O=C1Nc2ccc(Cl)cc2/C1=C/c1cc(Cl)c(O)c(Cl)c1	32%	13%	1%	88%	42%	91%	86%	67%	47%	95%
COc1cc2ncnc(Nc3cccc(Cl)c3)c2cc1OC	50%	60%	16%	111%	41%	100%	101%	24%	8%	52%
Nc1ncnc2c1cnn2-c1ccccc1	70%	102%	83%	99%	67%	96%	98%	98%	85%	–
COc1cc2c(cc1OC)-c1n[nH]c(Nc3cccc(F)c3)c1C2	33%	75%	25%	13%	2%	–	–	59%	37%	–
